Laboratory results published in PubChem BioAssay (Tox21).
Inconclusive results are not listed. Calls of active or inactive are those of the source. Unless noted, calls follow the shape of the full dose curve.

Columns and labels:
[1] = Nuclear factor erythroid 2-related factor 2/antioxidant responsive element (Nrf2/ARE) small molecule agonists: qHTS cell viability counter screen in human keratinocytes (AID 1919968; active = well fitted curve in the direction sought with a large enough effect in the repeat runs; an effect the other way counts as inactive or inconclusive; also: nearly all actives have a fitted effect of over 55% in size)
Summary of the method: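 KeratinoSens HaCaT cells, 1,500/well, preincubated 5 h, then exposed to compounds in DMSO for 23 h at 37 C/5% CO2. Viability read as CellTiter-Fluor fluorescence after 1 h, in the same wells as the ARE-luciferase read.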

[2] = Nuclear factor erythroid 2-related factor 2/antioxidant responsive element (Nrf2/ARE) small molecule agonists: luciferase reporter gene qHTS assay in human keratinocytes (AID 1919969); also: nearly all actives have a fitted effect of over 35% in size
[3] = target: Gonadotropin-releasing hormone receptor (Homo sapiens) (UniProt P30968); experiment: Human gonadotropin-releasing hormone receptor (GnRHR) small molecule agonists, calcium flux assay in GnRHR-HEK293 cells (AID 1920063); also: nearly all actives have a fitted effect of over 35% in size
Summary of the method: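 HEK293 cells stably expressing human GnRHR were dye-loaded for 1 h at 37 C. Compound was added in agonist mode and fluorescence (Ex/Em 480/540) recorded kinetically for 3 min. Fifteen concentrations, triplicates.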

[4] = target: KiSS-1 receptor (Homo sapiens) (UniProt Q969F8); experiment: Human kisspeptin (KISS1R) small molecule agonists, calcium flux assay in KISS1R-HEK293 cells (AID 1920064; active = well fitted curve in the direction sought with a large enough effect in the repeat runs; an effect the other way counts as inactive or inconclusive)
Summary of the method: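 HEK293 cells stably expressing human KISS1R were loaded with calcium dye for 1 h at 37 C, then given compound; fluorescence (Ex/Em 480/540) was read kinetically for 3 min. Fifteen concentrations, triplicate.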

[5] = G protein-coupled receptor (GPCR) small molecule agonists, calcium flux assay: HEK293 wild type cell line counter screen (AID 1920065)
Summary of the method: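 Wild-type HEK293 cells plated 18 h, loaded with calcium dye 1 h at 37 C, then compounds added in agonist mode (ATP as positive control). Kinetic fluorescence Ex/Em 480/540 recorded 3 min at 1 sec intervals; 15 concentrations, triplicate.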

[6] = p53 small molecule agonists, cell-based qHTS assay with human liver microsomes (AID 1963577)
Summary of the method: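 p53RE-bla reporter cells were pre-incubated 5 h at 37 C, then treated with compounds plus human liver microsomes (0.5 mg/mL final) and NADPH (0.5 mg/mL final) for 16 h at 37 C. Beta-lactamase activity was read by LiveBLAzer fluorescence after 2 h at room temperature.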

[7] = p53 small molecule agonists, cell-based qHTS assay with rat liver microsomes (AID 1963578)
Summary of the method: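 p53RE-bla cells were exposed to compounds together with rat liver microsomes (0.5 mg/mL final) and NADPH (0.5 mg/mL final) for 16 h at 37 C, then read by LiveBLAzer beta-lactamase fluorescence after 2 h at room temperature.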

[8] = p53 small molecule agonists, cell-based qHTS assay with rat liver microsomes: qHTS cell viability counter screen (AID 1963580); also: nearly all actives have a fitted effect of over 45% in size
Summary of the method: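 Viability is assessed in parallel with the p53 reporter read: HCT-116 p53RE-bla cells receive compounds plus rat microsomes and NADPH (0.5 mg/mL final apiece), incubate 16 h at 37 C, and then CellTiter-Glo luminescence is recorded.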

[9] = p53 small molecule agonists, cell-based qHTS assay: qHTS cell viability counter screen (AID 1963581); also: nearly all actives have a fitted effect of over 45% in size
Summary of the method: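 p53RE-bla HCT-116 cells, compounds added 5 h after plating and incubated 16 h at 37 C. Cytotoxicity measured in the same wells as intracellular ATP by CellTiter-Glo luminescence after 30 min at room temperature.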

[10] = p53 small molecule agonists, cell-based qHTS assay (AID 1963582; active = well fitted activation curve with a large enough effect in the signal ratio in the repeat runs, not every such curve was filed as active; the % refers to the signal ratio)
Summary of the method: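 p53RE-bla reporter cells, compounds added in DMSO after 5 h plating, incubated 16 h at 37 C. Beta-lactamase read via 2 h room-temperature LiveBLAzer B/G FRET substrate, fluorescence intensity.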

[11] = target: 5-hydroxytryptamine receptor 2A (Homo sapiens) (UniProt P28223); experiment: 5-hydroxytryptamine receptor 2A (HTR2A) small molecule agonists, cell-based qHTS assay (AID 1963587); also: nearly all actives have a fitted effect of over 30% in size
Summary of the method: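 CHO cells stably expressing human HTR2A, plated 18 h, loaded with calcium dye 1 h at 37 C. Agonist mode: compounds added and intracellular calcium fluorescence recorded kinetically for 2 min at 1 sec intervals.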

[12] = target: Muscarinic acetylcholine receptor M1 (Homo sapiens) (UniProt P11229); experiment: Cholinergic receptor muscarinic 1 (CHRM1) small molecule agonists, cell-based qHTS assay (AID 1963589); also: nearly all actives have a fitted effect of over 35% in size
Summary of the method: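 CHO cells stably expressing human CHRM1 were loaded with calcium dye for 1 h at 37 C, then compound was added in agonist mode. Intracellular calcium fluorescence was followed kinetically at 1 s intervals. Fifteen concentrations were tested in three independent runs.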

[13] = cAMP Responsive Elements (CRE) small molecule agonists, cell-based qHTS assay (AID 1963590)
Summary of the method: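 CRE-bla HEK 293T cells, 2,000/well in DMEM with 10% dialyzed FBS and 25 mM HEPES, pre-incubated 18 h at 37 C, then exposed to compound 3 h at 37 C. Beta-lactamase reporter read with LiveBLAzer B/G FRET substrate after 2 h at room temperature.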

[14] = cAMP Responsive Elements (CRE) small molecule antagonists, cell-based qHTS assay (AID 1963591; active = well fitted inhibition curve with a large enough effect in the signal ratio in the repeat runs, not every such curve was filed as active; the % refers to the signal ratio)
Summary of the method: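 CRE-bla HEK293T cells plated 18 h, then given compound plus NKH477 at 0.25 uM final for 3 h at 37C. Beta-lactamase reporter read with LiveBLAzer B/G FRET substrate after 2 h at room temperature.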

[15] = target: Beta-2 adrenergic receptor (Homo sapiens) (UniProt P07550); experiment: Adrenergic beta2 receptor (ADRB2) small molecule antagonists, cell-based qHTS assay (AID 1963592); also: series mostly up to about 92 µM; nearly all actives have a fitted effect of over 50% in size
Summary of the method: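 Cells (CHO, stable ADRB2 overexpression) incubated 18-20hr at 37C; compounds added from DMSO; agonist mix (1nM isoproterenol, 100uM IBMX, 25uM Ro-20-1724) added; 0.5hr RT; d2-cAMP and anti-cAMP-cryptate added; 1hr RT; 665/615 nm read.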

[16] = target: D(2) dopamine receptor (Homo sapiens) (UniProt P14416); experiment: Dopamine D2 receptor (DRD2) small molecule agonists, cell-based qHTS assay (AID 1963594); also: nearly all actives have a fitted effect of over 35% in size
Summary of the method: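 HEK293 cells stably expressing human DRD2, pre-treated with PDE inhibitor Ro20-1724 (0.1 mM final) and compound 10 min at room temperature, then stimulated with NKH477 (200nM […]) for 30 min. cAMP read by HTRF (665/620 nm).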

[17] = target: D(2) dopamine receptor (Homo sapiens) (UniProt P14416); experiment: Dopamine D2 receptor (DRD2) small molecule antagonists, cell-based qHTS assay (AID 1963595; active = well fitted inhibition curve with a large enough effect in the signal ratio in the repeat runs, with a control signal flat; the % refers to the signal ratio)
Summary of the method: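 HTRF cAMP read-out at 665 and 620 nm emission (340 nm excitation). Antagonist mode: compounds were tested against 12 nM quinpirole in DRD2-HEK293 cells, with 200 nM NKH477 raising cAMP and 0.1 mM Ro20-1724 blocking its breakdown.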

[18] = target: Muscarinic acetylcholine receptor M1 (Homo sapiens) (UniProt P11229); experiment: Cholinergic receptor muscarinic 1 (CHRM1) small molecule antagonists, cell-based qHTS assay (AID 1963588); also: nearly all actives have a fitted effect of over 40% in size
Summary of the method: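 CHRM1-CHO calcium-flux assay, antagonist mode. Cells were seeded 18 h, dye-loaded 1 h at 37 C and given compound for 5 min at RT, then acetylcholine was added at 50nM. FDSS fluorescence was read 3 min; 15 concentrations, three runs.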

[19] = target: Beta-2 adrenergic receptor (Homo sapiens) (UniProt P07550); experiment: Adrenergic beta2 receptor (ADRB2) small molecule agonists, cell-based qHTS assay (AID 1963593);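 also: CHO cells stably overexpressing human ADRB2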
Summary of the method: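 CHO cells stably over-expressing ADRB2 were plated overnight at 37C, then dosed with compounds plus a stimulation mix containing 100uM IBMX and 25uM Ro-20-1724 for 0.5hr at room temperature. cAMP was measured by HTRF competition, 1hr.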

[20] = target: 5-hydroxytryptamine receptor 2A (Homo sapiens) (UniProt P28223); experiment: 5-hydroxytryptamine receptor 2A (HTR2A) small molecule antagonists, cell-based qHTS assay (AID 1963586); also: nearly all actives have a fitted effect of over 45% in size
Summary of the method: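 Antagonist-mode intracellular calcium assay: DOI (4 nM) added after 5 min compound pre-incubation at room temperature to dye-loaded HTR2A-CHO cells. Fluorescence followed for 3 min, sampled every second.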

Measured: Potency

Sequence of KiSS-1 receptor (Homo sapiens) (Q969F8 whole entry, looked up): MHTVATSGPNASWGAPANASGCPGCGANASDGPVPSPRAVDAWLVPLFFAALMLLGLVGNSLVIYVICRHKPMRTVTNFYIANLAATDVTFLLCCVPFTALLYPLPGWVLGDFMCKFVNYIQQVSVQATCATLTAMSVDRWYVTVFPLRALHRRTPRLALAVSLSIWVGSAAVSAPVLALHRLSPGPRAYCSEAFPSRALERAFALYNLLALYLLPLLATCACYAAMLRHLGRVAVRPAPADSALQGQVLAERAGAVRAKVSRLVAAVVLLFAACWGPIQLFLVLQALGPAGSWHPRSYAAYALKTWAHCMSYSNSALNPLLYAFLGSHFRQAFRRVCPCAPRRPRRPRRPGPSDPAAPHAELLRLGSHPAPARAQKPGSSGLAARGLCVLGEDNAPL
Sequence of D(2) dopamine receptor (Homo sapiens) (P14416 whole entry, looked up): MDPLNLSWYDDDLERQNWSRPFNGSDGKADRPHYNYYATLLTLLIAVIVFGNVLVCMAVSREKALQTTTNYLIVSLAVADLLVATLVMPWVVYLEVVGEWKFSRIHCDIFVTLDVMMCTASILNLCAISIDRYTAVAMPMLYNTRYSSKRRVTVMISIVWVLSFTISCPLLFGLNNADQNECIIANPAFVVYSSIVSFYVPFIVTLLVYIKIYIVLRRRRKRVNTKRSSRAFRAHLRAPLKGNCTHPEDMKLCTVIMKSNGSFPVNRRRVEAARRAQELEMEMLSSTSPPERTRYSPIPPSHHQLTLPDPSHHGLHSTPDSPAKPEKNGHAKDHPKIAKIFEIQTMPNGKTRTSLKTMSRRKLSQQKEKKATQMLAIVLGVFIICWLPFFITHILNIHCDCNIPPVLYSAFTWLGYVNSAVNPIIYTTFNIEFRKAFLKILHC
Sequence of Gonadotropin-releasing hormone receptor (Homo sapiens) (P30968 whole entry, looked up): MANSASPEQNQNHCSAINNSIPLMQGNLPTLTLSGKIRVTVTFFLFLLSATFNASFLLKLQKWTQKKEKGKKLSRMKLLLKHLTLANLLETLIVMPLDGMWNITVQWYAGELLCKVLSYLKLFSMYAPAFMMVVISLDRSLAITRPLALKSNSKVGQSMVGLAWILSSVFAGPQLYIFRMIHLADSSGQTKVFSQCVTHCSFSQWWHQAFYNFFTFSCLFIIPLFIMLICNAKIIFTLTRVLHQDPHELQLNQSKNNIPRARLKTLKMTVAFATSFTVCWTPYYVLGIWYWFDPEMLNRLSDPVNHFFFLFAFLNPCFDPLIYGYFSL
Sequence of Muscarinic acetylcholine receptor M1 (Homo sapiens) (P11229 whole entry, looked up): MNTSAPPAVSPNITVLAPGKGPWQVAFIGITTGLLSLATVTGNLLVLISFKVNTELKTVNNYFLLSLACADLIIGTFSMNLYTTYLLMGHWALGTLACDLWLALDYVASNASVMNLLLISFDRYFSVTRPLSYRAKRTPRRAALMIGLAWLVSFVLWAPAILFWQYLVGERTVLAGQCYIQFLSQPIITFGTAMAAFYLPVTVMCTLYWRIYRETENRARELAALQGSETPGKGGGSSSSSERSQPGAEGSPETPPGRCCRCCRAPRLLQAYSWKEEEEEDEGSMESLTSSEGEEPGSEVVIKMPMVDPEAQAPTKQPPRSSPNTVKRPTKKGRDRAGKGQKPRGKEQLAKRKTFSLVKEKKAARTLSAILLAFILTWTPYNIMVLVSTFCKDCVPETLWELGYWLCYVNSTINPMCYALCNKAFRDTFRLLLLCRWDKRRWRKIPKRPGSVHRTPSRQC
Sequence of 5-hydroxytryptamine receptor 2A (Homo sapiens) (P28223 whole entry, looked up): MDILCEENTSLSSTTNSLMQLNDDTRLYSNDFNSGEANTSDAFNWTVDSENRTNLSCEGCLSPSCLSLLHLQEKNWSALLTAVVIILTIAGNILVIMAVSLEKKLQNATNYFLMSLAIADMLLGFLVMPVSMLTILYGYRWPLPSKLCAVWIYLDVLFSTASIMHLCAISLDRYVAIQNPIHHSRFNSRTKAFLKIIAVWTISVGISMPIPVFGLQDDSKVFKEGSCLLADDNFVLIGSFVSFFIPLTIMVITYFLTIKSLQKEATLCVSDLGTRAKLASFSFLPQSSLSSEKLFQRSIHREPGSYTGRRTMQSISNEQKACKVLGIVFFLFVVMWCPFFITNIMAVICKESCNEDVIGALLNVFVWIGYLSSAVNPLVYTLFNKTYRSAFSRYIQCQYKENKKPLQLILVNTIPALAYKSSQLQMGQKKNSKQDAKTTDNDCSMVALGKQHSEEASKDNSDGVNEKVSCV
Sequence of Beta-2 adrenergic receptor (Homo sapiens) (P07550 whole entry, looked up): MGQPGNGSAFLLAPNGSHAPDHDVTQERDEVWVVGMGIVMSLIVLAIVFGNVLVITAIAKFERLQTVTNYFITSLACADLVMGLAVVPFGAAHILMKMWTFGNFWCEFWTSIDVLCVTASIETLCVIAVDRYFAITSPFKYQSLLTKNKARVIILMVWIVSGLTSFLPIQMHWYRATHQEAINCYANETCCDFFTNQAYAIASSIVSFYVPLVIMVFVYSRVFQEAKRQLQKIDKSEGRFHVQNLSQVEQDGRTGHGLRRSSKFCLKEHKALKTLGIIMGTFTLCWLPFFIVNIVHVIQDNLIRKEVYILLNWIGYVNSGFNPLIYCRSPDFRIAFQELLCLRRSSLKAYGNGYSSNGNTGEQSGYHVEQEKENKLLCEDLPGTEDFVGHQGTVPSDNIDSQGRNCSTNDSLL

CN(C)CC/C=C1/c2ccccc2COc2ccc(CC(=O)O)cc21
not listed: [18] | [19] | [20]
inactive: all other assays above

CCCC[P+](C)(CCCC)CCCC
not listed: [10] | [13] | [14] | [16] | [20]
inactive: all other assays above

Cc1ccc2sc3cccc(C)c3c2c1
not listed: [19] | [20]
inactive: all other assays above

CCCCCCCCC(=O)Cl
not listed: [13] | [19] | [20]
inactive: all other assays above

C[N+]1(CC2COC(c3ccccc3)(C3CCCCC3)O2)CCCCC1 (stereo not given)
not listed: [10] | [13] | [14] | [15]
inactive: all other assays above

NC(=O)C(c1ccccc1)(c1ccccc1)[C@@H]1CCN(CCc2ccc3c(c2)CCO3)C1
not listed: [11] | [14] | [18] | [19] | [20]
inactive: all other assays above

O=C(O)CCC(=O)OC[C@@H](NC(=O)C(Cl)Cl)[C@H](O)c1ccc([N+](=O)[O-])cc1
not listed: [17] | [18] | [20]
inactive: all other assays above
